High-throughput results deposited in PubChem BioAssay by several laboratories.
Sampled rows, rich in hits. Any-hit rate of the full collection: about 4.1%.
MazEF act = increases E. coli MazEF RNase cleavage of RNA | FAM/BHQ RNA-DNA oligo cleavage fluorescence, 5 h | activation, % at 20 µM | hit rate 0.32% among 350,000; in the data active = activation above about 50%
Target sequence (P0AE70 whole entry, looked up): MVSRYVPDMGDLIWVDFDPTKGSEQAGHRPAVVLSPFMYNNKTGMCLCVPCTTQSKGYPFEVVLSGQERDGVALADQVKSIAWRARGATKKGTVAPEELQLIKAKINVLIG
Anthrax LF prot = anthrax lethal factor protease inhibition; P15917; multiplex microsphere protease cleavage assay, LF; inhibition, % at 10 µM; hit rate 0.12% among 360,000; AID 588501; also: plate controls were buffer without enzyme for full effect and enzyme alone for no effect
Autofluor counter = compound fluorescence in toxin protease inhibitor counterscreen | compound autofluorescence counterscreen, microsphere flow cytometry; hits give high values | fluorescence intensity (test concentration not listed) | hit rate 3.1% among 360,000; in the data active = fluorescence intensity above about 16000; inconclusive = no clear call, values can overlap the other calls
BoNT-F LC inh = BoNT F light chain protease inhibition; hit rate 0.22% among 360,000; Multiplex microsphere protease cleavage assay, flow cytometry; AID 588497; inhibition, % at 10 µM; in the data active = inhibition above about 35%, passing the limit was not always enough; inconclusive = no clear call, values can overlap the other calls; also: plate controls were buffer without enzyme for full effect and enzyme alone for no effect
DUSP3 inh = blocks human VHR1 dual specificity phosphatase; recombinant VHR phosphatase, pNPP absorbance; inhibition, % at 13.3 µM; hit rate 0.52% among 290,000; in the data active = inhibition above about 50%
Target sequence (P51452 whole entry, looked up): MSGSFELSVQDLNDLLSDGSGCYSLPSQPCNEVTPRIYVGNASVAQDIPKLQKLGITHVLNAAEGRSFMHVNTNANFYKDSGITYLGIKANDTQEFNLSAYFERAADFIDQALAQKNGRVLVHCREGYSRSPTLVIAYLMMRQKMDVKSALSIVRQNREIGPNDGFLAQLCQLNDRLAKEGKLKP
BoNT-A LC inh2 = inhibitors of Botulinum neurotoxin A light chain protease; hit rate 0.17% among 360,000; multiplex microsphere protease substrate cleavage, flow cytometry; inhibition, % at 10 µM; also: plate controls were buffer without enzyme for full effect and enzyme alone for no effect
* hit, by the source's call; ? = inconclusive; / = not tested or not shown. Rule as the data show it, unless noted: active = inhibition above about 30%; inconclusive = no clear call, values can overlap the other calls; inactive = below that.

SMILES	MazEF act	Anthrax LF prot	Autofluor counter	BoNT-F LC inh	DUSP3 inh	BoNT-A LC inh2
CCOc1ccc2c(c1)c1nc3ccccc3nc1n2C	97.7*	20.1	2921	26.9	17.2	9.2
O=C(c1cc(-c2cccs2)on1)N1CCN(C(c2ccccc2)c2ccccc2)CC1	-4.8	-1.0	3681	6.1	-2.2	0.2
O=C(Nc1cccc(C(=O)O)c1)/C(=C/c1ccc([N+](=O)[O-])cc1)NC(=O)c1ccccc1	4.9	-1.9	3157	-4.7	16.9	-1.5
O=C(Nc1ccc(N2CCN(C(=O)c3cccs3)CC2)c(Cl)c1)c1ccco1	-7.1	-3.2	16928*	-6.9	16.6	-2.8
Cc1ccc(C)c(NC(=O)c2ccccn2)c1	-6.5	-0.4	20724*	0.5	11.9	?
Cc1ccc(C(=O)C(OC(=O)CN2C(=O)c3ccccc3C2=O)c2ccccc2)cc1C (stereo not drawn)	-5.8	-1.4	22707*	0.6	13.7	0.8
CCCC(=O)Nc1cc(-c2cn3cccnc3n2)ccc1OC	3.2	-0.5	18918*	6.9	-22.2	5.3
Cc1ccnc(NC(=O)c2ccc(Cl)s2)c1	3.5	-4.8	5143	5.8	10.8	1.6
CCC(=O)Nc1ccc(-c2nnc(SCC(=O)Nc3nccs3)n2C)cc1	3.4	-2.9	19859*	10.7	14.3	5.8
CCCCc1c(-c2ccccc2OC)ncn1CCc1ccc(Cl)cc1	/	-7.9	6194	-9.3	/	0.3
Cc1ccc(-c2nnc(SCC(=O)Nc3ccc4c(c3)oc3ccccc34)n2C)c(Cl)c1	-6.9	-3.9	5925	-8.1	59.4*	-0.4
COc1ccc(C(=O)NCCNC(C)=O)cc1S(=O)(=O)NCc1ccc(Cl)cc1	4.0	-2.2	19992*	-5.7	15.9	-1.0
Cc1noc(C)c1CCC(=O)N1CCCC(CCC(=O)NCc2ccc(F)c(F)c2)C1 (stereo not drawn)	1.1	-1.7	2241	-3.4	18.5	0.2
O=C(Nc1ccc(Cl)c(Cl)c1)Nc1ccccc1C(=O)O	-9.6	-1.4	2134	-0.5	0.8	0.1
COc1cccc(-c2nc(CS(=O)(=O)CC(=O)Nc3ccccc3Br)c(C)o2)c1	-11.9	-0.1	5055	0.7	-27.1	-0.4
Cn1c(SCc2c(F)cccc2Cl)nnc1-c1cccs1	-7.9	/	/	/	-2.0	/
CCN(CC)C(=O)C1CCCN(Cc2ccc3c(c2)OCO3)C1 (stereo not drawn)	-1.5	-5.5	2466	3.8	29.1	0.0
O=C(CN(c1ccc(F)cc1)S(=O)(=O)c1ccc2c(c1)OCCO2)NCC1CCCO1 (stereo not drawn)	-15.6	2.2	22449*	0.9	-5.1	1.2
CCN1CCc2c(sc(NC(=O)c3ccc(C(=O)c4ccccc4)cc3)c2C(N)=O)C1	273.9*	5.5	6112	-6.2	33.8	-0.3
CCCCNC(=O)CC(C(=O)N1CCc2ccccc21)n1ccnc1 (stereo not drawn)	1.2	2.0	8295	3.6	28.5	-0.4
c1ccc(Cn2nnc3c(N4CCN(Cc5ccc6c(c5)OCO6)CC4)ncnc32)cc1	-3.1	-1.4	24167*	-4.1	51.4*	-0.8
CCN1C(=O)c2ccccc2Sc2ccc(C(=O)N3CCC4(CC3)OCCO4)cc21	10.0	4.2	7469	6.2	22.1	0.9
CC(C)(C)c1cn(-c2ccc(F)cc2)c(=S)[nH]1	-2.9	-0.4	19889*	8.7	14.6	?
CCOC(=O)C(C)C1(O)c2ccccc2-c2ncccc21 (stereo not drawn)	-2.1	-2.0	23373*	-7.5	3.6	?
O=C(NCc1cccs1)c1ccc2sc(C3=C[C@@H](O)[C@@H](O)[C@@H](CO)O3)nc2c1	/	-5.0	3636	3.5	/	0.4
SMILES	MazEF act	Anthrax LF prot	Autofluor counter	BoNT-F LC inh	DUSP3 inh	BoNT-A LC inh2
Cc1cccc(-n2nc3c(c2NC(=O)c2ccco2)CS(=O)C3)c1C (stereo not drawn)	-1.6	0.2	3823	3.0	11.5	0.0
COc1ccc(C(=O)c2c(-c3ccsc3)oc3ccc(-c4ccc(OC)cc4)cc23)cc1	-16.4	/	/	/	/	/
O=C1c2cccc(-c3ccc(C(F)(F)F)cc3)c2C2CC=CCN12 (stereo not drawn)	/	-0.9	6285	1.7	/	-0.4
Cc1cc(/C=C2/C(=O)N(C)C(=S)N2C)ccc1N1CCCC1	-81.9	21.9	15497	30.5	19.1	36.0*
CC1Cc2ccccc2N1c1ncnc2c1nnn2Cc1ccccc1Cl (stereo not drawn)	-8.6	-2.8	4737	10.9	35.2	-0.1
O=C(CN1CCOCC1)Nc1ccc(Cl)cc1	5.4	-4.1	3809	?	8.1	1.6
